Assay [1] concerns the target human Retinoid X Receptor beta (RXRb), RXRB (gene 6257) (UniProt P28702). In words: ATG_RXRb_TRANS: Attagene TRANS-FACTORIAL HepG2 Assay for human Retinoid X Receptor beta (RXRb) (AID 2283013; active = hit-call score of the fitted dose curve at least 0.9, where 1 is the maximum). Summed up: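 After a 24 h incubation with test chemical, transfected HepG2 cells carrying NR-Gal4 fusions and GAL4-UAS reporter transcription units yield RNA whose reporter cDNA is FAM-labelled, HpaI-cut and sized by capillary electrophoresis; increases over DMSO are scored.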

For assay [2], the target named is human Thyroid Receptor alpha (THRa1), THRA (gene 7067) (UniProt P10827). The assay can be described thus: ATG_THRa1_TRANS: Attagene TRANS-FACTORIAL HepG2 Assay for human Thyroid Receptor alpha (THRa1) (AID 2283014; active = hit-call score of the fitted dose curve at least 0.9, where 1 is the maximum). Summed up:
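HepG2 cells transiently transfected with chimeric NR-Gal4 and GAL4-UAS reporter units, dosed 24 h. Reporter mRNA quantified by RT-PCR, fluorescent labeling, HpaI digestion and capillary electrophoresis; gain-of-signal fit versus DMSO.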

Read-out in assay [3]: E-selectin (Homo sapiens) (UniProt P16581)
The assay can be described thus: BSK_3C_Eselectin: BioMAP Diversity Plus: 3C Assay for Eselectin Biomarker Activity (AID 2283015).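 As to outcome: cell surface E-selectin protein quantified by ELISA 24 h after dosing.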 Particulars: primary human endothelial cells (HUVEC); actives raise or lower the signal. In a few lines: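 Primary human umbilical vein endothelial cells (3C system), read 24 h after compound addition; E-selectin measured by ELISA. Bidirectional curve fitting against DMSO baseline; cytotoxicity by parallel SRB total-protein staining.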

Read-out in assay [4]: Interleukin-1 alpha (IL1a), IL1A (gene 3552)
In words: BSK_BE3C_IL1a: BioMAP Diversity Plus: BE3C Assay for Interleukin-1 alpha (IL1a) Biomarker Activity (AID 2283016). Particulars: primary human bronchial epithelial cells; actives raise or lower the signal. Summed up:
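Measured in human lung primary bronchial epithelial cells: IL-1a by ELISA at 24 h after dosing, with bidirectional fitting against DMSO.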

Read-out in assay [5]: Monocyte Chemoattractant Protein-1 (MCP1), CCL2 (gene 6347)
In words: BSK_3C_MCP1: BioMAP Diversity Plus: 3C Assay for Monocyte Chemoattractant Protein-1 (MCP1) Biomarker Activity (AID 2283017). Particulars: primary human endothelial cells (HUVEC); actives raise or lower the signal. In a few lines: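 Human umbilical vein endothelial cells (3C system) exposed to chemicals for 24 h; MCP-1 quantified by ELISA against the DMSO baseline with bidirectional fitting, and parallel SRB staining used to assess cytotoxicity.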

Read-out in assay [6]: Monocyte Chemoattractant Protein-1 (MCP1), CCL2 (gene 6347)
In words: BSK_4H_MCP1: BioMAP Diversity Plus: 4H Assay for Monocyte Chemoattractant Protein-1 (MCP1) Biomarker Activity (AID 2283018). To be noted: primary human endothelial cells (HUVEC); actives raise or lower the signal. In a few lines: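 Primary human umbilical vein endothelium is exposed to chemical for 24 h before MCP-1 is assayed by ELISA. Concentration-response fitted bidirectionally relative to DMSO.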

Read-out in assay [7]: Human Leukocyte Antigen - DR isotype (HLADR), HLA-DRA (gene 3122)
The assay can be described thus: BSK_3C_HLADR: BioMAP Diversity Plus: 3C Assay for Human Leukocyte Antigen - DR isotype (HLADR) Biomarker Activity (AID 2283019). Particulars: primary human endothelial cells (HUVEC); actives raise or lower the signal. Summed up: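 HUVEC monoculture, HLA-DR measured by ELISA 24 h after chemical dosing. Fitted bidirectionally against DMSO baseline; parallel SRB staining assessed cytotoxicity, with 3C proliferation read by SRB at 48 h.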

Read-out in assay [8]: Interleukin-8 (IL8), CXCL8 (gene 3576)
The assay can be described thus: BSK_3C_IL8: BioMAP Diversity Plus: 3C Assay for Interleukin-8 (IL8) Biomarker Activity (AID 2283020). To be noted: primary human endothelial cells (HUVEC); actives raise or lower the signal. In a few lines:
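Using DMSO-treated wells as the baseline, bidirectional curve fitting was applied to ELISA-measured IL-8 from human umbilical vein endothelial cultures sampled 24 h after compound addition.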

Read-out in assay [9]: Monokine induced gamma interferon (MIG), CXCL9 (gene 4283)
In words: BSK_3C_MIG: BioMAP Diversity Plus: 3C Assay for Monokine induced gamma interferon (MIG) Biomarker Activity (AID 2283021).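 As to AC50: MIG protein level measured by immunoassay in the treated endothelial cultures.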 Particulars: primary human endothelial cells (HUVEC); actives raise or lower the signal. Summed up: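 ELISA-measured MIG in dosed HUVEC 3C cultures at 24 h, analysed by bidirectional fitting with DMSO defining baseline activity.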

Assay [10] is described as follows: BSK_3C_SRB: Viability Assessment in the BioMAP Diversity Plus: 3C Assay (AID 2283023).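 Also: fitted both ways against DMSO so a hit may be signal rise or drop.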 Particulars: primary human endothelial cells (HUVEC). In a few lines:
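Human umbilical vein endothelial cells in the 3C system, treated 24 h. Total protein measured by 0.1% sulforhodamine B staining after 10% TCA fixation, read at 560 nm; bidirectional fit versus DMSO.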

Read-out in assay [11]: Matrix Metallopeptidase 1 (MMP1), MMP1 (gene 4312)
The assay can be described thus: BSK_BE3C_MMP1: BioMAP Diversity Plus: BE3C Assay for Matrix Metallopeptidase 1 (MMP1) Biomarker Activity (AID 2283024). To be noted: primary human bronchial epithelial cells; actives raise or lower the signal. In a few lines: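 In this multiplexed primary-cell system, human bronchial epithelium received chemicals for 24 h before an ELISA for MMP1. Values reflect bidirectional fits normalised to the DMSO baseline.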

Read-out in assay [12]: Pselectin, SELP (gene 6403)
In words: BSK_4H_Pselectin: BioMAP Diversity Plus: 4H Assay for Pselectin Biomarker Activity (AID 2283026). Particulars: primary human endothelial cells (HUVEC); actives raise or lower the signal. In a few lines: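 Bidirectional fits against DMSO gave the endpoint. Cells: primary human umbilical vein endothelium, chemical-treated for 24 h before ELISA detection of P-selectin.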

A short description of assay [13]: BSK_BE3C_SRB: Viability Assessment in the BioMAP Diversity Plus: BE3C Assay (AID 2283028).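 As to AC50: fitted both ways so AC50 may mark signal gain or loss versus DMSO.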 To be noted: primary human bronchial epithelial cells. In a few lines: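 Human bronchial epithelial primary cells in confluent culture, 24 h after chemical dosing; total protein by 0.1% SRB staining after 10% TCA fixation, read at 560 nm. Bidirectional fitting versus DMSO baseline.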

Read-out in assay [14]: Thrombomodulin, THBD (gene 7056)
The assay can be described thus: BSK_3C_Thrombomodulin: BioMAP Diversity Plus: 3C Assay for Thrombomodulin Biomarker Activity (AID 2283029). To be noted: primary human endothelial cells (HUVEC); actives raise or lower the signal. Summed up: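 In a multiplexed primary-cell system, human umbilical vein endothelium received chemical and was assayed 24 h later for thrombomodulin by ELISA. Parallel cultures were SRB-stained (0.1% SRB after 10% TCA fixation, read at 560 nm) to flag cytotoxicity.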

Read-out in assay [15]: Urokinase-type plasminogen activator receptor (uPAR), PLAUR (gene 5329)
In words: BSK_4H_uPAR: BioMAP Diversity Plus: 4H Assay for Urokinase-type plasminogen activator receptor (uPAR) Biomarker Activity (AID 2283030). To be noted: primary human endothelial cells (HUVEC); actives raise or lower the signal. Summed up:
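Human umbilical vein endothelial cells in the 4H system, 24 h after chemical dosing. Cell-surface uPAR measured by ELISA, fitted in both directions versus DMSO; cytotoxicity checked by SRB total protein in parallel cultures.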

Read-out in assay [16]: Vascular endothelial growth factor receptor 2 (Homo sapiens) (UniProt P35968)
The assay can be described thus: BSK_4H_VEGFRII: BioMAP Diversity Plus: 4H Assay for Vascular endothelial growth factor receptor 2 (VEGFR2) Biomarker Activity (AID 2283031).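 As to AC50: cell-surface VEGFR2 protein level quantified by ELISA.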 To be noted: primary human endothelial cells (HUVEC); actives raise or lower the signal. In a few lines: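 Primary human umbilical vein endothelial cells (4H system), 24 h exposure; cell-surface VEGFR2 measured by ELISA. Bidirectional fitting versus DMSO; cytotoxicity checked in parallel by SRB total-protein staining.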

Read-out in assay [17]: Human Leukocyte Antigen - DR isotype (HLADR), HLA-DRA (gene 3122)
In words: BSK_BE3C_HLADR: BioMAP Diversity Plus: BE3C Assay for Human Leukocyte Antigen - DR isotype (HLADR) Biomarker Activity (AID 2283032). To be noted: primary human bronchial epithelial cells; actives raise or lower the signal. Summed up: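 BioMAP BE3C format: human bronchial epithelium, 24 h compound treatment, ELISA detection of HLA-DR, with bidirectional analysis relative to DMSO.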

Assay [18] concerns the target human Vitamin D Receptor (VDR), VDR (gene 7421) (UniProt P11473). In words: ATG_VDR_TRANS: Attagene TRANS-FACTORIAL HepG2 Assay for human Vitamin D Receptor (VDR) (AID 2283022; active = hit-call score of the fitted dose curve at least 0.9, where 1 is the maximum). Summed up: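 HepG2 cells were transiently transfected with GAL4-UAS reporter units and a chimeric VDR-Gal4 construct, then dosed for 24 hours. Reporter mRNA was quantified by RT-PCR, fluorescent labeling, HpaI digestion and capillary electrophoresis; gain of signal analysed vs DMSO.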

The nature of assay [19]: BSK_3C_Vis: BioMAP Diversity Plus: 3C Assay for Morphology Visualization (AID 2283025).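 Also: fitted both ways so gain or loss versus DMSO counts.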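 As to AC50: light microscopy image of cell morphology used as background control.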 Particulars: primary human endothelial cells (HUVEC). In a few lines:
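Light-microscopy morphology readout, 24 h exposure, human primary umbilical vein endothelium; analysed relative to DMSO with bidirectional fitting.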

Assay [20] is described as follows: BSK_4H_SRB: Viability Assessment in the BioMAP Diversity Plus: 4H Assay (AID 2283027).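 Also: cells exposed to compound for 24 h before staining; curves fitted both ways versus DMSO so AC50 may be loss or gain.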 Particulars: primary human endothelial cells (HUVEC). Summed up:
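Cytotoxicity readout: sulforhodamine B (0.1%) staining of total protein after 10% TCA fixation, measured at 560 nm in human umbilical vein endothelium at 24 h. DMSO set the baseline; fitting was bidirectional.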

“And” between values parts separate entries of the source, which are not always exact repeats. Equal values may be shown once. Inconclusive results are not listed. Some structures have more than one record in an assay (separate samples or runs), and their calls can disagree. The source made the active and inactive calls. The calls were made as follows, unless noted: active = hit-call score of the fitted dose curve at least 0.9, where 1 is the maximum; inactive = score below 0.9.

Sequence of human Thyroid Receptor alpha (THRa1), THRA (gene 7067) (P10827 whole entry, looked up, the tested form may be a part): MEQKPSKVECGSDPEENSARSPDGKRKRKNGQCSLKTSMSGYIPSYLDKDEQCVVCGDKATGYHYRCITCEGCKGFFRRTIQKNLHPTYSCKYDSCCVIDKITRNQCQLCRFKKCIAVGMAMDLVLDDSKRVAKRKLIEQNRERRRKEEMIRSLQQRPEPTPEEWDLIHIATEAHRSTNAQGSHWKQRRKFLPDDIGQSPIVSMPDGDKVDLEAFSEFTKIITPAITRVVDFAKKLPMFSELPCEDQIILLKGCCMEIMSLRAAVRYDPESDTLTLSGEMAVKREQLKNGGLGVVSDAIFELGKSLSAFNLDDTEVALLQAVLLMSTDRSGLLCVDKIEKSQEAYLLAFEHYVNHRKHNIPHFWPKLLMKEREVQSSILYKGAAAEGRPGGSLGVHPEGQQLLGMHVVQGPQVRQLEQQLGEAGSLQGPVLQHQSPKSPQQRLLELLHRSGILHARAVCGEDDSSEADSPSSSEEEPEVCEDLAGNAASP
Sequence of E-selectin (Homo sapiens) (P16581 whole entry, looked up): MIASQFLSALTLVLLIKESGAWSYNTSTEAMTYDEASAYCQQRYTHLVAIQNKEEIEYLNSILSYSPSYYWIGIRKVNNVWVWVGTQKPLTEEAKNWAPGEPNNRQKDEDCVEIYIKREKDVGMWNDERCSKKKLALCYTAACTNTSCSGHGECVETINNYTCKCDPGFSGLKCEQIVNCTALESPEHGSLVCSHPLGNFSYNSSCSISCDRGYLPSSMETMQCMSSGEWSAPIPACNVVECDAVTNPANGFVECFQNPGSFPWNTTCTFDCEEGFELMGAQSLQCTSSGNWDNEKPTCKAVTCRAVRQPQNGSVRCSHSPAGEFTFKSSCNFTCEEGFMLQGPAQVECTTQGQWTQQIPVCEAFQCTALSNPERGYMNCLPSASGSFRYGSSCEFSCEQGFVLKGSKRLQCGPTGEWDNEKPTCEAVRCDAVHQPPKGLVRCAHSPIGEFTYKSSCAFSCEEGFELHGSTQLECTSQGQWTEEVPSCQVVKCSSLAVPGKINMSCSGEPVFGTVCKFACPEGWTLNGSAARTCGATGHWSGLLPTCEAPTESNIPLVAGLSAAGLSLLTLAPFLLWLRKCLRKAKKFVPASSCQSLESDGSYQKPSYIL
Sequence of human Vitamin D Receptor (VDR), VDR (gene 7421) (P11473 whole entry, looked up, the tested form may be a part): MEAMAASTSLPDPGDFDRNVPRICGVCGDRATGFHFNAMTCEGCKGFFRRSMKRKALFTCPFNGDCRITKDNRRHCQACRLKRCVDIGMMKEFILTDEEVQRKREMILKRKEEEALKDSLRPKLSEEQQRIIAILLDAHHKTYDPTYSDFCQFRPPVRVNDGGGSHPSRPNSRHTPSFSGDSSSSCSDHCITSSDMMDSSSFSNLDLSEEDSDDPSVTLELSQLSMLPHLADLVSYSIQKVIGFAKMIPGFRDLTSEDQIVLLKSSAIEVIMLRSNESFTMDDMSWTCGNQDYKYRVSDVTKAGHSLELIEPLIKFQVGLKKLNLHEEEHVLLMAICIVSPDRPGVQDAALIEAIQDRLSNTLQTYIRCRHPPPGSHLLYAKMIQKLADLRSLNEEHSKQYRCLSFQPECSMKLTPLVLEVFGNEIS
Sequence of human Retinoid X Receptor beta (RXRb), RXRB (gene 6257) (P28702 whole entry, looked up, the tested form may be a part): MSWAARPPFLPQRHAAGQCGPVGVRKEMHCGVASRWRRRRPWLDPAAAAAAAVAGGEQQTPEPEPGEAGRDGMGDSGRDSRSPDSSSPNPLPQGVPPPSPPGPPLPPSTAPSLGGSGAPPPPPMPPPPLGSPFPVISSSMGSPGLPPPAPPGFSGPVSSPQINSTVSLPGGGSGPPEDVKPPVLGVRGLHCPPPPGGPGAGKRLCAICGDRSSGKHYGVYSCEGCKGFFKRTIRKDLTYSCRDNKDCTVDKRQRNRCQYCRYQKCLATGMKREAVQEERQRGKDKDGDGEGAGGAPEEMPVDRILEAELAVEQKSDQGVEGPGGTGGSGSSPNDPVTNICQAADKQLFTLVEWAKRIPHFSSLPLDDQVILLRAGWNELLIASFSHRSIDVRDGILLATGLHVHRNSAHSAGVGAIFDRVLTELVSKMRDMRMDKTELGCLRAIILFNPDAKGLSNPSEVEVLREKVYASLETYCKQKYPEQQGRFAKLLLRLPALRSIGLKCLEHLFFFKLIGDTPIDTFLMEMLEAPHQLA

`CCC(=O)O`: the call in assay [1] was inactive.

On to `CCc1ccccc1O`, for which the compound was called inactive in assay [1] and in assay [2].

One may read the AC50 as the concentration at which the activity in the assay is half-maximal. For `NC(=NCCCCCCN=C(N)/N=C(\N)Nc1ccc(Cl)cc1)/N=C(\N)Nc1ccc(Cl)cc1`, the call in assay [1] and in [2] was inactive. For the same compound, the half-maximal activity concentration (AC50) was 8.56 µM (active) and 6.83 µM (active) in assay [2]; 7270 nM (active) in [3]; 4740 nM (active) in assay [4]; 5590 nM (active) in assay [5]; 1470 nM (active) in [6]; 4820 nM (active) in [7]. In addition, the half-maximal activity concentration (AC50) in [8] is 3880 nM (active); in assay [9], 9770 nM (active); in assay [10], 4850 nM (active); in [11] it was 3140 nM (active); in [12] it was 4810 nM (active); in [13], 4740 nM (active). Besides, the AC50 in assay [14] is 6150 nM (active); in assay [15], 4470 nM (active); in assay [16] it was 4470 nM (active); in assay [17], 3830 nM (active).

Take `Clc1ccc2c(Cl)ccnc2c1`: the compound was called inactive in assay [1] and in assay [2].

Consider `Cc1[nH]nc2c1N=C(c1ccccc1Cl)c1cc([N+](=O)[O-])ccc1N2`, for which the result in assay [1], in assay [2], in assay [5], in [8], in assay [9] and in assay [18] was inactive. In addition, the result in assay [11] and in [14] was inactive. For the same compound, the AC50 in assay [3] was 3200 nM (active); in assay [4] it was 7770 nM (active); in assay [6] it was 10400 nM (active); in assay [7], 3120 nM (active); in assay [10] it was 750 nM (active); in assay [19], 645 nM (active). In addition, the AC50 in assay [12] was 639 nM (active); in [20], 733 nM (active); in assay [13], 20300 nM (active); in assay [15], 666 nM (active); in assay [16], 2430 nM (active); in assay [17], 10300 nM (active).

Consider `CCCCCCCCCCCC(=O)O`, for which the result in assay [1] and in assay [2] was inactive.

`CCOC(=O)CN[C@@H](C(=O)N1CC[C@H]1C(=O)NCc1ccc(/C(N)=N/O)cc1)C1CCCCC1`: the AC50 in assay [1] was 1420 nM (active). The call in [2], in [3], in [4], in [5], in [6] and in assay [7] was inactive. Also, the outcome in assay [8], in [9], in assay [18], in assay [10], in [11] and in assay [19] was inactive. The outcome in assay [12], in assay [13], in assay [14], in assay [15], in assay [16] and in assay [17] was inactive.

In the case of `Cc1ccccc1OCC(=O)O`, in assay [1], the outcome was inactive.

As to `C[C@]12CC[C@@H]3c4ccc(O)cc4CC[C@H]3[C@@H]1CC[C@@H]2OC(=O)CCC1CCCC1`, the half-maximal activity concentration (AC50) in assay [1] was 169000 nM (active).

Turning to `CN(C)c1ccc(C(=C2C=CC(=[N+](C)C)C=C2)c2ccccc2)cc1`, the concentration at half-maximal activity (AC50) in assay [1] is 1360 nM (active); in assay [3] it was 205 nM (active); in assay [4], 214 nM (active); in [5], 8.2 nM (active); in assay [6], 19.2 nM (active); in assay [7], 8.2 nM (active). The half-maximal activity concentration (AC50) in assay [8] was 668 nM (active); in [9], 356 nM (active); in assay [10], 55 nM (active); in assay [19], 9.48 nM (active); in [12], 13.8 nM (active); in [13], 2720 nM (active). Further, the AC50 in assay [15] was 5.49 nM (active); in assay [16], 24.9 nM (active); in assay [17], 16.2 nM (active). Besides, the call in [1], in assay [2], in assay [18] and in [14] was inactive.

Regarding `c1cnc2c(c1)ccc1cccnc12`, the call in [1], in assay [2] and in [18] was inactive. In addition, the half-maximal activity concentration (AC50) in assay [2] is 26.6 µM (active).

`Nc1ccn([C@@H]2O[C@H](CO)[C@@H](O)C2O)c(=O)n1` (stereo not given in full): in assay [1], the compound was classed as inactive.

For the origin of these results see PubChem BioAssay (EPA / NIEHS).
